Assay [1] concerns the target T1, Serine/threonine-protein kinase BRSK1 (Homo sapiens) (UniProt Q8TDC3).
T1 sequence (whole entry): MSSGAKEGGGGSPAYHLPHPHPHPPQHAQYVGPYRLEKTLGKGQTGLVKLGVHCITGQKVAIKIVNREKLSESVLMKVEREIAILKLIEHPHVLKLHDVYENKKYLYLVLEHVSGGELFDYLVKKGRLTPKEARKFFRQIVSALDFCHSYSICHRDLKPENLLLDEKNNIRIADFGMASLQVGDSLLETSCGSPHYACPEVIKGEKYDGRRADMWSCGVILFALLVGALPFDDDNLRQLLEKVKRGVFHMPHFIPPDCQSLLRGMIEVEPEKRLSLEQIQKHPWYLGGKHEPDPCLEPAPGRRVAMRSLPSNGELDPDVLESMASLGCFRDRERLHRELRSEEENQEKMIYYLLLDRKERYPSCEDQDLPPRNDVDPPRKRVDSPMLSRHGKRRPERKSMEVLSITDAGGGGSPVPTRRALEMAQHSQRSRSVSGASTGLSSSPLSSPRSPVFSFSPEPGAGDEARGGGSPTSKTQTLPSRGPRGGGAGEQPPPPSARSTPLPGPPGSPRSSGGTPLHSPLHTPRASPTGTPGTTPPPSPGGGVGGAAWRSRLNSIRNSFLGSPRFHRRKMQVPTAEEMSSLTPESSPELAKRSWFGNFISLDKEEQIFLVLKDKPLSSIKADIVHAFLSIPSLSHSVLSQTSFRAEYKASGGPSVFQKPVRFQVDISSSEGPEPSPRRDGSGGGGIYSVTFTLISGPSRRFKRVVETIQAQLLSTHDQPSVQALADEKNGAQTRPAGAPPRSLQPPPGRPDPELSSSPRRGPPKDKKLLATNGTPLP
The note with it: at 1 µM.

The target in assay [2] is T1, Serine/threonine-protein kinase BRSK1 (Homo sapiens). Conditions: at 10 µM.
The target in assay [3] is T2, Serine/threonine-protein kinase BRSK2 (Homo sapiens) (UniProt Q8IWQ3).
T2 sequence (whole entry): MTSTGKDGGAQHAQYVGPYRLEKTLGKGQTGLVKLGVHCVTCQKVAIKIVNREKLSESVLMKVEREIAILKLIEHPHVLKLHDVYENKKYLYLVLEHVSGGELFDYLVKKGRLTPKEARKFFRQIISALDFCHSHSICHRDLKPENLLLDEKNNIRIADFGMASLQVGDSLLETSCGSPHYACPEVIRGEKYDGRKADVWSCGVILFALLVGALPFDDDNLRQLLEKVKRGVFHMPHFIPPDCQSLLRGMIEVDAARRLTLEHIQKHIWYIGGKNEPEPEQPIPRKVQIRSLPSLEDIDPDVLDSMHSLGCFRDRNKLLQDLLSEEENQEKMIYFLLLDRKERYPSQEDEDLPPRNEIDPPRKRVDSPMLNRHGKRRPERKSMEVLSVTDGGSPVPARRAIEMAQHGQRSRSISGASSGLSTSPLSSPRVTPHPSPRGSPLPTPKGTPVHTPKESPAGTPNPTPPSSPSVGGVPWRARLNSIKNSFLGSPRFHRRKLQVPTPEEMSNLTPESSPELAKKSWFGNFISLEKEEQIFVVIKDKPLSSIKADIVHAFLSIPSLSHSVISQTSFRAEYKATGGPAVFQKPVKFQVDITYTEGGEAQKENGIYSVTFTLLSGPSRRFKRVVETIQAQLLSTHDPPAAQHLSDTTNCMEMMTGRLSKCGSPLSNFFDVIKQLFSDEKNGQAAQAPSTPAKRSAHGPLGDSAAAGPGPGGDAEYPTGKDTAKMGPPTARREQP
Conditions: at 1 µM.

Assay [4] concerns the target T2, Serine/threonine-protein kinase BRSK2 (Homo sapiens). The note with it: at 10 µM.
Assay [5] has as its target T3, Cyclin-dependent kinase 2/cyclin A (Homo sapiens) (UniProt P24941+P20248+P78396). Conditions: at 1 µM.
In assay [6] the target is T3, Cyclin-dependent kinase 2/cyclin A (Homo sapiens). Conditions: at 10 µM.
Assay [7] addresses T4, Cyclin-dependent kinase 2/cyclin E (Homo sapiens) (UniProt P24864+P24941+O96020). The note with it: at 1 µM.
Assay [8] has as its target T4, Cyclin-dependent kinase 2/cyclin E (Homo sapiens). The note with it: at 10 µM.
Assay [9] has as its target T5, Cyclin-dependent kinase 5/CDK5 activator 1 (Homo sapiens) (UniProt Q00535+Q15078). The note with it: at 10 µM.
The target in assay [10] is T5, Cyclin-dependent kinase 5/CDK5 activator 1 (Homo sapiens). The note with it: at 1 µM.
Assay [11] shares this target. Conditions: at 10 µM. This is another data set of the same source.
The target in assay [12] is T6, Cyclin-dependent kinase 7/ cyclin H (Homo sapiens) (UniProt P51946+P50613). Conditions: at 1 µM.
In assay [13] the target is T6, Cyclin-dependent kinase 7/ cyclin H (Homo sapiens). Conditions: at 10 µM.
In assay [14] the target is T7, Cyclin-dependent kinase 1/cyclin B1 (Homo sapiens) (UniProt P06493+P14635). The note with it: at 1 µM.
T7 sequence (P06493 whole entry, looked up): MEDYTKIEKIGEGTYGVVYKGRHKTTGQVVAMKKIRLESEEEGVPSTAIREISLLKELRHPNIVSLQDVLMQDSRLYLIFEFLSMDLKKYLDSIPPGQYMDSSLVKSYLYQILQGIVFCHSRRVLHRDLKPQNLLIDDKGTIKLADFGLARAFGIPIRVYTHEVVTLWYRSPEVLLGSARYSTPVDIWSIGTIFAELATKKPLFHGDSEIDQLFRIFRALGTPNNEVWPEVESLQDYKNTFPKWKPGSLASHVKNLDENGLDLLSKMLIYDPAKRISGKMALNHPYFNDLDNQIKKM
T7 sequence (P14635 whole entry, looked up): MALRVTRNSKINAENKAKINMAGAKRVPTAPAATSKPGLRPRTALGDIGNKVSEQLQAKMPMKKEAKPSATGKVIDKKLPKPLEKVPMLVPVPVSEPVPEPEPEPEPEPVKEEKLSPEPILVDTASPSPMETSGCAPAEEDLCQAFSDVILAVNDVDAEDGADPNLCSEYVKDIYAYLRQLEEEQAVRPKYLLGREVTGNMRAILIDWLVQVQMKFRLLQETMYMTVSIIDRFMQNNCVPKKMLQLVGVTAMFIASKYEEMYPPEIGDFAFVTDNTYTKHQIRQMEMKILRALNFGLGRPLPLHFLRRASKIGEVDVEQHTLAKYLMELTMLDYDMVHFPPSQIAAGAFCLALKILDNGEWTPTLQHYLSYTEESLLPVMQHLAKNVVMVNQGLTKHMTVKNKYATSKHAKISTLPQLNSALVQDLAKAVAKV
For assay [15], the target named is T8, CDK6/cyclin D3 (Homo sapiens) (UniProt P30281+Q00534). Conditions: at 1 µM.
In assay [16] the target is T8, CDK6/cyclin D3 (Homo sapiens). The note with it: at 10 µM.
The target in assay [17] is T9, CDK3/cyclin E (Homo sapiens) (UniProt P24864+O96020+Q00526). Conditions: at 1 µM.
T9 sequence (O96020 whole entry, looked up): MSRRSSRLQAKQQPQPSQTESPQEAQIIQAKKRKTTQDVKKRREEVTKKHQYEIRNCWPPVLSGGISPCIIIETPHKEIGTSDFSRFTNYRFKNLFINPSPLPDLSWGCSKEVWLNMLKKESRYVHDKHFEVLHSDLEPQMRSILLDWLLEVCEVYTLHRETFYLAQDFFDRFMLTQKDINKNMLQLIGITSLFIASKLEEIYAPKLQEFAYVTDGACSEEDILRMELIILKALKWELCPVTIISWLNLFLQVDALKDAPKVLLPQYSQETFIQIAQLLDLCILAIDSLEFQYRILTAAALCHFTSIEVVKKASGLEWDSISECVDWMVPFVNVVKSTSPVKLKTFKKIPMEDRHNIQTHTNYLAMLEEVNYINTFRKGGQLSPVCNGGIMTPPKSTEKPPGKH
T9 sequence (P24864 whole entry, looked up): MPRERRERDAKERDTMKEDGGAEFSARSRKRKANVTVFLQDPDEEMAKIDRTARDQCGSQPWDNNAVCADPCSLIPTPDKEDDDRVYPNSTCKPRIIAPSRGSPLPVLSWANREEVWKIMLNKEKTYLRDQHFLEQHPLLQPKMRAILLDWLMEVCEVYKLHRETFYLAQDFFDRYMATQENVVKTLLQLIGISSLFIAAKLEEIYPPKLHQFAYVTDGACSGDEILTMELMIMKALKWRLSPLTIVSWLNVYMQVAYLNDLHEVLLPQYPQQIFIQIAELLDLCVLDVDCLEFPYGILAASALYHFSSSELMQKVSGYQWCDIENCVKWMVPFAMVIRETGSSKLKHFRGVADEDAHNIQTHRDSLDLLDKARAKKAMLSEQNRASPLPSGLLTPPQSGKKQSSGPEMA
T9 sequence (Q00526 whole entry, looked up): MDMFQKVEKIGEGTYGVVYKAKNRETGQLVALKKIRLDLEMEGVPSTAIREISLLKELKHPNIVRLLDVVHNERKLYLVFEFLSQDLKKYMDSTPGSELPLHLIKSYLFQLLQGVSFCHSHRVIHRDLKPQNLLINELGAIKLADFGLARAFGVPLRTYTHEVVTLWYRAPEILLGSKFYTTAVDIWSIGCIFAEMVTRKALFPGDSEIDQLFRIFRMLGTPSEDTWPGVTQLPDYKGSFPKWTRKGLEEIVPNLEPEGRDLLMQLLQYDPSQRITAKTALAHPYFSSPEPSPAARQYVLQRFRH
The target of assay [18] is T7, Cyclin-dependent kinase 1/cyclin B1 (Homo sapiens). Conditions: at 10 µM.
Assay [19] addresses T9, CDK3/cyclin E (Homo sapiens). The note with it: at 10 µM.
Assay [20] concerns the target T5, Cyclin-dependent kinase 5/CDK5 activator 1 (Homo sapiens). The note with it: at 1 µM. This is another data set of the same source.

T5 sequence (Q00535 whole entry): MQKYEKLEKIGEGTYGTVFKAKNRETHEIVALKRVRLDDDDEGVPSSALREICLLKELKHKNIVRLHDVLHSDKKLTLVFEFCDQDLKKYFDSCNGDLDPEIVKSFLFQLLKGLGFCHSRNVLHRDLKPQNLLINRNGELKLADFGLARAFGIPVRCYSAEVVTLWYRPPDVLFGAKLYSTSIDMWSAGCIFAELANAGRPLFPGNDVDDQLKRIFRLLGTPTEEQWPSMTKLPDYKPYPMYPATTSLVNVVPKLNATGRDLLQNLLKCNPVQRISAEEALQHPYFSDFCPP
T5 sequence (Q15078 99-307 partner limits assumed): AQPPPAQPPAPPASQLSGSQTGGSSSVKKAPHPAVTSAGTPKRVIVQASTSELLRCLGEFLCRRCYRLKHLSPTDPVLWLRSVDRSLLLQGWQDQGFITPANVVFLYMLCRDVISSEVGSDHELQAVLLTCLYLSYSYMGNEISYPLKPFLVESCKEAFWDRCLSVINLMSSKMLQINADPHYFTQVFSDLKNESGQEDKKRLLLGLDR

Consider `NC(=O)c1ccc(-c2nc(-c3ccc4c(c3)OCCO4)c(-c3ccccn3)[nH]2)cc1`, for which the residual activity stood at 99% in assay [1]; 77% in assay [2]; 119% in [3]; 97% in assay [4]; 96% in assay [5]; 85% in [6]. Further, the residual activity in assay [7] turned out to be 92%; in [8], 87%; in [9] it was 84%; in [10] it was 96%; in assay [11], 80%; in assay [12], 92%. Moreover, the residual activity in assay [13] worked out at 81%.
As for `Nc1nccc(-c2c(-c3ccc(F)cc3)ncn2C2CCNCC2)n1`, the residual activity in assay [3] is 128%; in [4] it was 82%; in [14], 115%; in assay [5] it was 79%; in assay [6] it was 77%; in [12] it was 100%. For the same compound, in [13], the residual activity was determined as 68%.
On to `COc1cc2nccc(Oc3ccc(NC(=O)Nc4cc(C)on4)c(Cl)c3)c2cc1OC`, for which the residual activity in assay [1] was 65%; in assay [2], 46%; in assay [5], 106%; in assay [6] it was 99%; in assay [15], 96%; in assay [16] it was 99%. In addition, the figures for the residual activity in assay [12] and in assay [13] were 99% and 107%, respectively.
In the case of `CCOc1nc(NC(=O)Cc2cc(OC)ccc2OC)cc(N)c1C#N`, the residual activity in assay [17] is 82%; in assay [15] it was 100%.
`CSc1nc(-c2ccc(F)cc2)c(-c2ccnc(NC(C)c3ccccc3)c2)[nH]1` (stereo not given): the residual activity came out at 100% in assay [1]; 55% in assay [2]; 98% in assay [14]; 86% in assay [18]; 80% in [6]; 96% in assay [7]. The residual activity in assay [8] stood at 86%; in [17] it was 93%; in [19], 84%; in [9] it was 101%; in assay [12], 100%; in assay [13], 67%.
As for `O=C(Nc1nc2ccccc2n1CCN1CCOCC1)c1cccc([N+](=O)[O-])c1`, the residual activity in assay [1] came out at 83%; in assay [2], 78%; in assay [14], 114%; in assay [18], 103%; in [7], 106%; in assay [8], 104%. For the same compound, the residual activity in assay [15] was found to be 88%; in assay [16], 88%; in [12], 75%; in assay [13] it was 77%.
Take `Fc1ccc(-c2nc3n(c2-c2ccncc2)CCS3)cc1`: the residual activity was 99% in assay [1]; 100% in assay [2]; 100% in assay [14]; 95% in assay [18]; 83% in [5]; 89% in [6]. The residual activity in [8] turned out to be 94%; in assay [15], 124%.
On to `Nc1ncnc2c1c(-c1ccc(Oc3ccccc3)cc1)cn2C1CCCC1`, for which the residual activity in assay [1] was 17%; in [3], 63%; in assay [4], 61%; in [14] it was 104%; in assay [18], 85%; in assay [5] it was 113%. The residual activity is 72% in [6]; 94% in assay [7]; 79% in [8]; 90% in [17]; 81% in assay [19]; 78% in assay [20]. Also, the residual activity in assay [9] was 58%; in [10] it was 80%; in [11] it was 76%; in assay [15] it was 85%; in [16] it was 66%; in [12] it was 78%. Also, the residual activity in assay [13] stood at 95%.
In the case of `O=S(=O)(c1cccc2cnccc12)N1CCCNCC1`, the residual activity in [2] was found to be 84%; in assay [4], 80%.
For the compound `COc1ccc(CNC(=O)Nc2ncc([N+](=O)[O-])s2)cc1`, the residual activity in assay [5] was 78%; in assay [6], 79%; in [17], 68%; in assay [19], 26%; in assay [13], 69%.
As to `CCOC(=O)c1c(C)[nH]c(/C=C2\C(=O)Nc3ccccc32)c1C`, the residual activity in [5] is 140%; in assay [6] it was 100%; in assay [7], 99%; in assay [8], 95%; in assay [17] it was 100%; in [19], 90%. Further, the residual activity in assay [15] came out at 93%; in assay [16], 95%.
Regarding `N#Cc1c(NC(=O)c2cccc3ccccc23)sc2c1CCCC2`, the residual activity is 90% in assay [4]; 96% in assay [5]; 90% in assay [6]; 96% in assay [7]; 94% in assay [8]; 90% in [16].

The values above are taken from ChEMBL document CHEMBL2218924, “A broad activity screen in support of a chemogenomic map for kinase signalling research and drug discovery” (Biochem J, 2013).
